NTR1 agonist = NTR1 (human) agonism; AID 493036; 0.17% of 330,000 active; NTR1-U2OS beta-arrestin-GFP spot imaging, agonist mode; activation, % at 20 µM; P30989;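 active = activation at or above 40% of the spot to cytoplasm intensity ratio, with at least 20 cells analyzed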;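 also: 0% = DMSO without peptide and 100% = 100 nM NTR1 peptide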
Target sequence (P30989 whole entry, looked up): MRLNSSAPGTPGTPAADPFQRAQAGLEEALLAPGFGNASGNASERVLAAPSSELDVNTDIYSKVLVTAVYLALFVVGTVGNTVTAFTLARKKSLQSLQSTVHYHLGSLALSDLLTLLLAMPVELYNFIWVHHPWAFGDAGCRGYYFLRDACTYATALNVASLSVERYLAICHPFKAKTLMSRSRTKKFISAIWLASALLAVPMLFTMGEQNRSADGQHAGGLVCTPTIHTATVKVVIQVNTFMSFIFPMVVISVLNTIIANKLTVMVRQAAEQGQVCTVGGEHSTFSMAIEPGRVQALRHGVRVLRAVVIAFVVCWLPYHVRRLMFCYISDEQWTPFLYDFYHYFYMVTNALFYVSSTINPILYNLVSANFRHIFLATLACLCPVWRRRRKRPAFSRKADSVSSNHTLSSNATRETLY
MIN6 prolif = inducers of beta-cell replication in MIN6 cells; 0.29% of 330,000 active; proliferation, % at 10 µM; MIN6 cells proliferation, ATPlite luminescence, 48 h; cells starved in 0.2% serum; 100% = growth in 10% serum; AID 2380;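 active = compounds whose signal lies at least 3.5 SD above the mean of all wells on their plate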;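 also: 0% = DMSO-treated cells in low-serum medium and 100% = 10% serum control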
GRK2 aptamer HTS = human GRK2 inhibition via aptamer displacement. P25098. bead flow cytometry, FAM-aptamer displacement from GRK2. inhibition of aptamer binding, % at 10 µM. 0.59% of 330,000 active. AID 488847;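 active = inhibition of aptamer binding above 40%, roughly 3 SD of noise, on plates passing a quality check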;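 also: median bead fluorescence of bound FAM aptamer so fluorescent compounds give negative values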
Platelet DG rel = platelet dense granule release activity. human platelet-rich plasma, SFLLRN dense granule ATP release, luminescence. inhibition, %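 (compounds screened at 7.5 µM in platelet-rich plasma)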. 0.22% of 300,000 active. AID 1663;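 active = mean replicate score, as percent of positive control, at or above 50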
NTR1 ag conf = confirmation of agonists of human NTR1; shares compounds with NTR1 agonist; NTR1-U2OS beta-arrestin-GFP translocation imaging; activation, % at 20 µM; 38% of 480 active; AID 504550;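 active = mean activation at 20 µM of at least 40%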;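 also: 0% = DMSO without peptide and 100% = 100 nM NTR1 peptide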
* = called active by the depositor. The list is not random: actives were taken first. Their share in the collection is about 1.2%.

`FC(F)Sc1ccc(NC(=S)NC(c2ccccc2)c2ccccc2)cc1` gave NTR1 agonist 41*, MIN6 prolif -6, GRK2 aptamer HTS 1, Platelet DG rel -7 and NTR1 ag conf 0.
O=C1c2cccc3cccc(c23)C(=O)N1CC1CCN(CC(O)COc2ccc3ccccc3c2)CC1 (configuration not stated) was read as NTR1 agonist 41*, MIN6 prolif -6, GRK2 aptamer HTS 0, Platelet DG rel -1 and NTR1 ag conf 59*.
C/C(=N/Nc1cc(-c2ccccc2)nc(-c2ccccc2)n1)c1ccc(O)cc1 was read as NTR1 agonist 54*, MIN6 prolif -6, GRK2 aptamer HTS 0, Platelet DG rel -7 and NTR1 ag conf 46*.
Screening CCOC(=O)C1Nc2ccc(C(F)(F)F)cc2C2c3ccccc3CC12 (configuration not stated) returned NTR1 agonist 56*, MIN6 prolif -8, GRK2 aptamer HTS 3, Platelet DG rel 6 and NTR1 ag conf 7.
For CCCC(=O)Nc1cc(C)cn(Cc2c(F)cccc2Cl)c1=O the results were NTR1 agonist 1, MIN6 prolif -2, GRK2 aptamer HTS 6 and Platelet DG rel -3.
For S=c1[nH]nc(-c2cccnc2)n1C1CCCCC1 the results were NTR1 agonist 2, MIN6 prolif 0, GRK2 aptamer HTS 0 and Platelet DG rel 14.
`O=c1[nH]c(CN2CCN(c3ccc(F)cc3)CC2)nc2ccccc12` gave NTR1 agonist 0, MIN6 prolif -1, GRK2 aptamer HTS 4 and Platelet DG rel 2.
`O=C(CCCN1C(=O)C2CC=CCC2C1=O)Nc1cccc(F)c1` (configuration not stated) gave NTR1 agonist -1, MIN6 prolif -1, GRK2 aptamer HTS 0 and Platelet DG rel -11.
C=C(C)COc1ccc(-c2nc(N)ncc2-c2ccc(Cl)cc2)c(O)c1 was read as NTR1 agonist 70*, MIN6 prolif -5, GRK2 aptamer HTS 0, Platelet DG rel -6 and NTR1 ag conf 26.
For O=C(Nc1ccc(Cl)cc1)/C(=C/c1cccc(O)c1)c1nc2ccccc2s1 the results were NTR1 agonist 49*, MIN6 prolif -7, GRK2 aptamer HTS 0, Platelet DG rel 11 and NTR1 ag conf 56*.
Screening CCOc1ccc(CN2CCNC(=O)C2CC(=O)NCc2csc(C(C)C)n2)cc1 (configuration not stated) returned NTR1 agonist 0, MIN6 prolif -1 and Platelet DG rel -14.
`Cc1ccc(S(=O)(=O)N(CCCO)CC(O)CON=C2c3ccccc3-c3ccccc32)cc1` (configuration not stated) gave NTR1 agonist 47*, MIN6 prolif -3, GRK2 aptamer HTS 0, Platelet DG rel 19 and NTR1 ag conf 22.
`Cc1cc(C)c(C)c(S(=O)(=O)Nc2ccccc2N2CCOCC2)c1C` gave NTR1 agonist 5, MIN6 prolif -4 and GRK2 aptamer HTS 0.
For O=C(Nc1c[nH]c(=O)[nH]c1=O)c1ccccc1Cl the results were NTR1 agonist -1, MIN6 prolif -1, GRK2 aptamer HTS 2 and Platelet DG rel 1.
`O=C(CSc1ccccc1)NC1CCCCCC1` gave NTR1 agonist 0, MIN6 prolif -1, GRK2 aptamer HTS 1 and Platelet DG rel -3.
CCOC(=O)c1c(NC(=O)COC(=O)/C=C/c2ccccc2)sc(C(=O)NC)c1C was read as NTR1 agonist 3, MIN6 prolif -3 and GRK2 aptamer HTS 2.
O=C(COC(=O)/C=C/C(=O)OCC(=O)NC12CC3CC(CC(C3)C1)C2)NC12CC3CC(CC(C3)C1)C2 was read as NTR1 agonist 85*, MIN6 prolif 1, GRK2 aptamer HTS 2, Platelet DG rel 8 and NTR1 ag conf 40*.
Screening COC(=O)c1c(NC(=O)C2SC(=NC3CCCCC3)C(C(N)=O)=C2N)sc2c1CCCC2 (configuration not stated) returned NTR1 agonist 43*, MIN6 prolif 0, GRK2 aptamer HTS 1, Platelet DG rel -18 and NTR1 ag conf 17.
For OC(Cn1cncn1)(c1ccccc1)c1ccccc1 the results were NTR1 agonist 55*, MIN6 prolif -2, GRK2 aptamer HTS 0, Platelet DG rel 1 and NTR1 ag conf -4.
`COc1cc2c3nnc(-c4ccc(F)cc4)c-3cn(Cc3ccccc3)c2cc1OC` gave NTR1 agonist 49*, MIN6 prolif -6, GRK2 aptamer HTS 0, Platelet DG rel 29 and NTR1 ag conf 84*.
For C=C(C)COc1ccc(-c2nc(N)ncc2-c2ccc(OC)c(OC)c2)c(O)c1 the results were NTR1 agonist 2, MIN6 prolif 1, GRK2 aptamer HTS 5 and Platelet DG rel 6.
O=C(N/N=C/c1ccc(OC(=O)c2ccc([N+](=O)[O-])cc2)cc1)c1cccnc1 was read as NTR1 agonist 1, MIN6 prolif -1, GRK2 aptamer HTS 0 and Platelet DG rel 2.
Cc1ccc2[nH]c(C)c(/C=N/Nc3nc4ccccc4s3)c2c1 was read as NTR1 agonist 41*, MIN6 prolif -5, GRK2 aptamer HTS 0, Platelet DG rel -1 and NTR1 ag conf 37.
`CCc1cccc(CC)c1-n1c(SCC(=O)N2CCc3ccccc3C2)nnc1-c1cccnc1` gave NTR1 agonist 45*, MIN6 prolif -2, GRK2 aptamer HTS 0, Platelet DG rel -2 and NTR1 ag conf 64*.
Screening c1ccc(SCCOCCn2cncn2)cc1 returned NTR1 agonist 1, MIN6 prolif 2, GRK2 aptamer HTS 0 and Platelet DG rel -1.
For COc1ccc(Cn2cc3c(-c4ccc(F)cc4)nnc-3c3cc(OC)c(OC)cc32)cc1 the results were NTR1 agonist 46*, MIN6 prolif -6, GRK2 aptamer HTS 0 and NTR1 ag conf 78*.
Screening CC1CCN(c2nc(-c3cccnc3)nc3scc(-c4ccccc4)c23)CC1 returned NTR1 agonist 2, MIN6 prolif -6, GRK2 aptamer HTS 1 and Platelet DG rel 2.
Oc1ccc(Br)cc1/C=N/NC(=S)NCCc1ccccc1 was read as NTR1 agonist 60*, MIN6 prolif 0, GRK2 aptamer HTS 0, Platelet DG rel 0 and NTR1 ag conf 1.
`CCCCNc1c(-c2ccc(OC)c(SC(C)CC)c2)nc2ccc(C)cn12` (configuration not stated) gave NTR1 agonist 51*, MIN6 prolif -6, GRK2 aptamer HTS 2 and NTR1 ag conf 72*.
Cc1cc(C)c2sc(NC(=O)C3CC3)nc2c1 was read as NTR1 agonist 4, MIN6 prolif -1, GRK2 aptamer HTS 0 and Platelet DG rel -1.
Cn1ncc2c(Nc3cccc(Cl)c3)nc(Nc3cccc(Cl)c3)nc21 was read as NTR1 agonist 64*, MIN6 prolif -5, GRK2 aptamer HTS 5, Platelet DG rel 0 and NTR1 ag conf 29.
O=C(CN1CCN(C(=O)c2ccc(-c3nc4ccccc4s3)o2)CC1)Nc1ccccc1Cl was read as NTR1 agonist 48*, MIN6 prolif -4 and NTR1 ag conf 25.
Screening Cc1cccc2sc(NNC(=O)c3cc(-c4cccs4)nc4ccccc34)nc12 returned NTR1 agonist 40*, MIN6 prolif -6, GRK2 aptamer HTS 2, Platelet DG rel 4 and NTR1 ag conf -1.
